Laboratory results published in publication PMC4336329 (PLoS ONE, 2015).
Among all 310,000 compounds or so, about 14,000 (4.5%) showed an effect of 50% or more. The effect is printed as a negative number. The full list was thinned out, with strong results kept by preference.

Target: human ether-à-go-go-related gene (hERG) potassium channel (human, UniProt Q12809)
Assay: primary screen, population patch clamp on CHO cells stably expressing hERG; higher = less effect of the substance
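Note: peak tail current of the secondary pulse compared with the same well before compound.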

Chain of human ether-à-go-go-related gene (hERG) potassium channel (Q12809 whole entry, looked up): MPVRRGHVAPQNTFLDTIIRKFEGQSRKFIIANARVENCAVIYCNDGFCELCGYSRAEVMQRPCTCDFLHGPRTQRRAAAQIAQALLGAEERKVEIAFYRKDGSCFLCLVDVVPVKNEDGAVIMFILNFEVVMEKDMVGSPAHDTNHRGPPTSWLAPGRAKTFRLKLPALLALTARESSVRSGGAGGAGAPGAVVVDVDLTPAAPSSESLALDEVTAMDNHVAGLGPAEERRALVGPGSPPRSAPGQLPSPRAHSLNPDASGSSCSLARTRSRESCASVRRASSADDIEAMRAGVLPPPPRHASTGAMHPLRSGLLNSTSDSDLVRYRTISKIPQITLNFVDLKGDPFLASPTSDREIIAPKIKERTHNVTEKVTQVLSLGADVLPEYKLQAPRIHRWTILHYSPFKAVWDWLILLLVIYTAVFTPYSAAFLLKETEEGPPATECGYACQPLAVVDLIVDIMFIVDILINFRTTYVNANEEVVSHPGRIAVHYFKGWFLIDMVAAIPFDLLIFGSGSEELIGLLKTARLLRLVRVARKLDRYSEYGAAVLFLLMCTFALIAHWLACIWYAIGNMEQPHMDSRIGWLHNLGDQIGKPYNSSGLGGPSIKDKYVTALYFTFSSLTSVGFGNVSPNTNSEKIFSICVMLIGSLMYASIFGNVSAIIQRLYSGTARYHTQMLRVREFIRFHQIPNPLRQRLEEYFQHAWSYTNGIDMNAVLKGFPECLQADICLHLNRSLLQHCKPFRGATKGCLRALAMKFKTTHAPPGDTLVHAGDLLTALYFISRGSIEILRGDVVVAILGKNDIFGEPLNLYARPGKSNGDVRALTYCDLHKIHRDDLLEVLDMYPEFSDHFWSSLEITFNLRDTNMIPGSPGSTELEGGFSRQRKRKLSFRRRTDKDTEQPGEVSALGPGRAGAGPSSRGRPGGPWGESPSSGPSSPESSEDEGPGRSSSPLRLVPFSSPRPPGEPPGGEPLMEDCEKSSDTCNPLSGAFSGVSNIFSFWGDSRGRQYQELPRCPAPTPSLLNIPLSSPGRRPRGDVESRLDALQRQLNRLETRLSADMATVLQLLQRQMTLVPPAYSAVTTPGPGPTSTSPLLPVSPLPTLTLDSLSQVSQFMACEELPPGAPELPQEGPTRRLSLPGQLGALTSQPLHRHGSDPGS

Compared with `COc1ccc2c(c1)c(CC(=O)Nc1ccc(C)cc1)c(C)n2C(=O)c1ccc(Cl)cc1`, `Cc1ccc(NS(=O)(=O)c2cccc(C(=O)NCC(c3ccco3)N3CCCC3)c2)cc1` (stereo not shown) is lower in “hERG current change (%, negative = inhibition) at 10uM” value: -20.4% for the first, -47.4% for the second.

Going from `O=C1c2oc3ccccc3c(=O)c2C(c2ccccn2)N1Cc1ccccc1` (stereo not shown) to `O=c1c2ccccc2nc(SCc2ccc([N+](=O)[O-])cc2)n1-c1ccccc1`, the “hERG current change (%, negative = inhibition) at 10uM” value rises from 5.53% to 10.9%.

Compared with `CCOC(=O)c1c(C)nc(-c2ccccc2)nc1NC(=O)CC`, `CCOc1c2ccc(C(=O)NCCCCc3ccccc3)cc2nn1CC` is lower in “hERG current change (%, negative = inhibition) at 10uM” value: 1.29% for the first, -14.1% for the second.

Going from `Cn1c(=O)c2sccc2n2c(CCCC(=O)NCc3ccco3)nnc12` to `COc1ccc(Cl)cc1NC(=O)CSc1nnc(C)c(=O)n1N`, the “hERG current change (%, negative = inhibition) at 10uM” value rises from -1.92% to 2.48%.

First: COC(=O)C1CCN(C(=O)c2ccccc2NC(C)=O)CC1
Second: CC1(C)CC(=O)C(CC(=O)N2CCC(Cc3ccccc3)CC2)C(=O)C1
The “hERG current change (%, negative = inhibition) at 10uM” value of the first is lower: 16.8% for the first, 34.8% for the second.

Compared with `O=C(c1nc(SCc2ccc([N+](=O)[O-])cc2)n2ccccc12)C(F)(F)F`, `O=[N+]([O-])c1ccc(CSc2nnc3ccccn23)cc1` is higher in “hERG current change (%, negative = inhibition) at 10uM” value: -71.1% for the first, -57.2% for the second.

First: O=[N+]([O-])c1ccccc1CSc1nnc2ccccn12
Second: Brc1ccc(CSc2nnc3ccccn23)cc1
The “hERG current change (%, negative = inhibition) at 10uM” value of the first is higher: -0.991% for the first, -18.7% for the second.

Compared with `Cn1ccnc1SCc1ccc([N+](=O)[O-])cc1`, `CC(=O)Nc1ccc(S(=O)(=O)NCc2ccccn2)cc1` is higher in “hERG current change (%, negative = inhibition) at 10uM” value: -2.75% for the first, 9.6% for the second.

First: O=C(NC(=S)NNC(=O)c1ccccc1O)c1cccc([N+](=O)[O-])c1
Second: O=Cc1cccc(OC(=O)Nc2ccccc2)c1
The “hERG current change (%, negative = inhibition) at 10uM” value of the first is higher: 26.2% for the first, 6.95% for the second.

Going from `O=C(NCCCN1CCOCC1)C(=O)N/N=C/c1ccccc1` to `CCN(c1ccccc1)S(=O)(=O)c1cccc(C(=O)NCC(c2cccs2)N2CCOCC2)c1` (stereo not shown), the “hERG current change (%, negative = inhibition) at 10uM” value rises from -20.2% to -18.7%.

First: CCC(=NCCN1CCOCC1)c1c(O)n(C2CCCCC2)c(=O)[nH]c1=O
Second: COc1ccc(CCn2c(O)c(C=Nc3ccc(NC(C)=O)cc3)c(=O)[nH]c2=O)cc1OC
The “hERG current change (%, negative = inhibition) at 10uM” value of the first is lower: -6.76% for the first, 27.6% for the second.

First: CC12CCC(=O)N1C(C(=O)Nc1cccc3ccccc13)CS2 (stereo not shown)
Second: O=C(NC1CC1)c1ccc2c3c(cccc13)CC2
The “hERG current change (%, negative = inhibition) at 10uM” value of the first is higher: 4.6% for the first, -2.52% for the second.

Going from `Cc1cc2nc(-c3ccc4c(c3)CCC4)ccn2n1` to `CC(=O)c1ccc2c3c(cccc13)CC2`, the “hERG current change (%, negative = inhibition) at 10uM” value rises from -2.72% to 2.96%.

Going from `Cc1ccc(NS(=O)(=O)c2cccc(C(=O)NCC3CCCO3)c2)cc1` (stereo not shown) to `Cc1ccc(N(C)S(=O)(=O)c2cccc(C(=O)NCC(c3ccco3)N3CCCC3)c2)cc1` (stereo not shown), the “hERG current change (%, negative = inhibition) at 10uM” value falls from -10% to -62.5%.

Going from `Brc1ccc(-c2nn[nH]n2)cc1` to `C/C(=N/OC(=O)CC(C)C)c1cc(-c2ccc(Cl)cc2)no1`, the “hERG current change (%, negative = inhibition) at 10uM” value rises from 11.2% to 15%.

First: CC(C)(C)NC(=O)c1ccc2c3c(cccc13)CC2
Second: CN(C)C(CNC(=O)c1cc(S(=O)(=O)N(C)c2ccc(F)cc2)ccc1Cl)c1ccco1 (stereo not shown)
The “hERG current change (%, negative = inhibition) at 10uM” value of the first is lower: -51.4% for the first, -28.3% for the second.

First: O=C(c1ccccc1)N1N=C(c2ccc(F)cc2)CC1(O)C(F)(F)F (stereo not shown)
Second: O=C(NCC(c1ccco1)N1CCCC1)c1cccc(NS(=O)(=O)c2ccccc2)c1 (stereo not shown)
The “hERG current change (%, negative = inhibition) at 10uM” value of the first is higher: -5.31% for the first, -5.9% for the second.

First: CN(c1ccccc1)S(=O)(=O)c1ccc(C(=O)NCC(c2ccco2)N2CCCCC2)cc1 (stereo not shown)
Second: CN(c1ccccc1)S(=O)(=O)c1ccc(Cl)c(C(=O)NCC(c2ccco2)N2CCCC2)c1 (stereo not shown)
The “hERG current change (%, negative = inhibition) at 10uM” value of the first is higher: -12.1% for the first, -50.9% for the second.

Going from `COc1ccc(N(C)S(=O)(=O)c2cccc(C(=O)NCC(c3ccco3)N3CCCC3)c2)cc1` (stereo not shown) to `CCN(c1ccccc1)S(=O)(=O)c1cccc(C(=O)NCC(c2ccco2)N2CCCC2)c1` (stereo not shown), the “hERG current change (%, negative = inhibition) at 10uM” value falls from -33.9% to -59.3%.

Going from `CCCn1ncc2c(Nc3ccc(C)c(C)c3)ncnc21` to `OCCCNc1ncnc2sc3c(c12)CCN(Cc1ccccc1)C3`, the “hERG current change (%, negative = inhibition) at 10uM” value falls from -25.2% to -37.9%.

Compared with `CC(NC(=O)c1ccco1)C(=O)N1CCN(C(c2ccccc2)c2ccccc2)CC1` (stereo not shown), `O=C(CN(CC1CCCO1)C(=O)CNS(=O)(=O)c1ccc(Cl)cc1)NCCc1ccccc1` (stereo not shown) is lower in “hERG current change (%, negative = inhibition) at 10uM” value: -15.7% for the first, -20.8% for the second.

In the case of `CN(C)c1cc(-c2ccc(Cl)cc2Cl)oc(=O)c1Cl`, the “hERG current change (%, negative = inhibition) at 10uM” value is reported as 0.166%.
